# Laboratory results as given in PubChem BioAssay (NCI).
# This is part of a sample that, as a whole, favours compounds with a hit. Of some 83,000 tested, about 20% had one in any assay.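 The endpoint reported here, percent growth, reads 100 for growth as untreated, 0 for no net growth and -100 for all cells dead.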 Unmarked numbers belong to inactive results. Calls of active or inactive are those of the source. Rule for the calls: active = growth percent below 10; inactive = the rest.
# Legend:
# Test in all cases: NCI-60 one-dose screen, 48 h (100 = growth as untreated, 0 = no growth, -100 = all killed)
# Details in all cases: 10 µM unless noted
# NCI-H23 lung = tested on: NCI-H23 lung
# NCI-H226 lung = tested on: NCI-H226 lung
# NCI-H322M lung = tested on: NCI-H322M lung
# HOP-62 NSCLC = tested on: HOP-62 NSCLC
# NCI-H460 lung = tested on: NCI-H460 lung
# HOP-92 NSCLC = tested on: HOP-92 NSCLC
# NCI-H522 lung = tested on: NCI-H522 lung
# A549/ATCC NSCLC = tested on: A549/ATCC NSCLC
# 786-0 renal = tested on: 786-0 renal
# COLO 205 colon = tested on: COLO 205 colon
# DU-145 prostate = tested on: DU-145 prostate
# K-562 leukemia = tested on: K-562 leukemia
# MALME-3M melanoma = tested on: MALME-3M melanoma
# MDA-MB-231 breast = tested on: MDA-MB-231 breast
# RXF 393 renal = tested on: RXF 393 renal
# SF-268 CNS = tested on: SF-268 CNS
# SF-295 CNS = tested on: SF-295 CNS
# SF-539 CNS = tested on: SF-539 CNS
# UACC-257 melanoma = tested on: UACC-257 melanoma
# M14 melanoma = tested on: M14 melanoma
Structure (SMILES),growth (NCI-H23 lung),growth (NCI-H226 lung),growth (NCI-H322M lung),growth (HOP-62 NSCLC),growth (NCI-H460 lung),growth (HOP-92 NSCLC),growth (NCI-H522 lung),growth (A549/ATCC NSCLC),growth (786-0 renal),growth (COLO 205 colon),growth (DU-145 prostate),growth (K-562 leukemia),growth (MALME-3M melanoma),growth (MDA-MB-231 breast),growth (RXF 393 renal),growth (SF-268 CNS),growth (SF-295 CNS),growth (SF-539 CNS),growth (UACC-257 melanoma),growth (M14 melanoma)
Cc1c(-c2ccc(-c3ccccc3F)cc2)nc2ccc(F)cc2c1C(=O)O,54.6%,65.4%,44.5%,49.3%,10.6%,42.5%,34.3%,34.7%,23%,49.2%,42.5%,26.3%,62.8%,65.2%,37.2%,50.7%,22.8%,29%,19.8%,53.7%
CCOc1ccc([C@@H]2[C@@H](Oc3ccccc3)C(=O)N2c2cc(OC)c(OC)c(OC)c2)cc1,23.9%,41.5%,38.6%,27.4%,7.32% (active),63.3%,10.5%,23.1%,10.1%,-47.2% (active),12.5%,6.3% (active),71.8%,10.1%,14.1%,33.9%,13.1%,-12.9% (active),73.7%,4.74% (active)
COc1ccc(C2CC(c3cccc(Nc4ccnc5cc(Cl)ccc45)c3)=NN2c2ccccc2)cc1 (stereo not given),80%,89%,75%,60%,43.7%,57.8%,54.4%,52.1%,91.8%,80.4%,82.8%,20.7%,58.7%,74.2%,99%,71.2%,23%,65.4%,59.7%,27%
Cc1nc2c(-c3cnc(N)nc3)nc(N3CCOCC3)nc2n1C(C)C,16.5%,-1.05% (active),-5.38% (active),-12.7% (active),12.2%,-17.2% (active),4.22% (active),-1.09% (active),-8.16% (active),-2.93% (active),13.4%,12.6%,-19.2% (active),23.9%,-29.6% (active),9.06% (active),-36.1% (active),-42.2% (active),-23% (active),4.2% (active)
COc1ccc(NC(=O)c2ccc(C(F)(F)F)nc2Nc2ccc(Cl)cc2C)cc1Cl,3.83% (active),26.7%,45.8%,32.4%,7.62% (active),-8.93% (active),18.9%,14.2%,17%,-14.5% (active),9.29% (active),16.4%,34.8%,7.34% (active),42.5%,38.2%,3.72% (active),50.3%,22%,34.2%
O=C(N=Nc1c(Cl)c(O)c2ccccc2c1O)C(=O)Nc1cccc(C(F)(F)F)c1,71.5%,88.5%,63.4%,47.9%,79.8%,79.2%,8.55% (active),87.1%,90.3%,47.3%,-38.7% (active),57.6%,10.7%,56.6%,81.5%,68.2%,41.1%,102%,100%,32.8%
CC[C@H](Nc1nc(N)nc(C2CC2)c1C#N)c1nc2cccc(NCc3ccc(C(=O)NO)cc3)c2c(=O)n1-c1ccccc1,-14.8% (active),-21.9% (active),21.3%,5.11% (active),-15.1% (active),-14% (active),-29.6% (active),-30.6% (active),-9.68% (active),-17.8% (active),-29.3% (active),-14% (active),-2.35% (active),2.7% (active),-15.2% (active),4.22% (active),-26.9% (active),-0.037% (active),-2.7% (active),-18.6% (active)
CC(C)(C)CC(C)(C)NCc1cc(C(C)(C)C)cc(CNC(C)(C)CC(C)(C)C)c1O,38.7%,72.7%,83.3%,69.4%,50.8%,-1.38% (active),8.73% (active),67.6%,71.1%,0.858% (active),66.6%,3.08% (active),51%,23.3%,76.2%,85.2%,57.7%,83.8%,75.3%,70.1%
CCOC(=O)C1=C(C)NC(SCc2nnc(-c3ccc(Cl)cc3)o2)=NC1c1ccc(Br)cc1 (stereo not given),75.7%,78.9%,86.4%,86.9%,80.4%,57.8%,67.6%,62.4%,84.9%,77.6%,84.3%,60.7%,83.1%,59.8%,75%,86.6%,73.6%,88.7%,73%,74%
ClCc1cccc(CSc2ncnc3c2ncn3Cc2cccc(CCl)c2)c1,33.9%,-54.8% (active),101%,-38.8% (active),36.7%,99.3%,-69.8% (active),88.7%,13%,26.3%,50.4%,14.2%,41.7%,12%,-20.2% (active),17%,92%,58.2%,42.5%,-71.8% (active)
c1ccc2c(Cc3csc4ccccc34)csc2c1,84.7%,95.1%,87.2%,83.2%,104%,77.7%,65.3%,83%,93.8%,83.3%,110%,23.8%,81.9%,94.9%,83.6%,104%,69.2%,91.4%,93.5%,67.7%
CC(=O)c1ccc(Nc2nc(Cl)nc(Oc3c(Cl)cccc3Cl)n2)cc1,92.3%,74.9%,104%,101%,79.9%,81.2%,64.4%,83.8%,100%,99.7%,91.1%,82.5%,83.2%,80%,101%,91.3%,89.6%,90.4%,95.4%,101%
O=C(OCc1ccc2c(Cl)cc(Cl)c(O)c2n1)c1cc2ccccc2[nH]1,-54.4% (active),-73.7% (active),8.26% (active),-35.1% (active),-75% (active),-77.3% (active),-73.8% (active),-54.2% (active),-78.6% (active),-87.1% (active),-94.5% (active),-5.38% (active),-77.7% (active),-78.3% (active),-94.9% (active),-80.4% (active),64.3%,-91.1% (active),-72.4% (active),-69.7% (active)
